# Assay outcomes (PubChem)
# hNpr1 antagonist – Natriuretic polypeptide receptor (hNpr1) antagonism - Primary qHTS; Atrial natriuretic peptide receptor 1 (Homo sapiens), P16066; HEK293 hNpr1 GloSensor cGMP, ANP-stimulated luminescence; 76,000 tested, 1.6% active; Potency, µM (highest dose often 46.3 µM), for the others: top-dose activity change, negative = inhibition, most hits filed as inhibitors; AID 1347048, 2019; calls by dose curve; note: nearly all actives have a fitted effect of over 60% in size
#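 HEK293 cells stably expressing human Npr1 and cGMP GloSensor pGS-40F, loaded 2 h with 2% GloSensor reagent, given compound 30 min at room temperature. Luminescence read before and 20 min after 0.1 nM hNppA.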
# HEK cytotox – Cytotoxic Profiling in HEK 293 Cell Line of Diverse Libraries Using Quantitative High-Throughput Screening; Potency, µM (series often up to 115 µM), for the others: at the top dose activity change, negative = cytotoxicity, usual class: inhibitors; HEK 293 viability, ATP luminescence (CellTiter-Glo), 48-72 h; 94,000 tested, 6.6% active; note: nearly all actives have a fitted effect of over 60% in size
#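 HEK 293 cells seeded at 250 cells/well were exposed to compound for 48 or 72 hr at 37 degree Celsius. Viability taken as ATP content by CellTiter-Glo luminescence.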
# Luciferase inh – Firefly luciferase inhibition profiling of diverse chemical library using quantitative high-throughput screening. Luciferin 4-monooxygenase (Photinus pyralis), P08659. purified P. pyralis luciferase, luminescence, biochemical. Potency, µM (top dose mostly 115 µM), most hits filed as inhibitors. 76,000 tested, 2.5% active; note: nearly all actives have a fitted effect of over 65% in size
#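 Luminescence read by CCD imager after adding enzyme (10nM final) to wells holding compound, titrated in qHTS. Substrates 10uM each D-luciferin and ATP; buffer 50mM Tris acetate pH 7.5, 10mM Mg acetate, Tween-20, BSA.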
# 3T3 cytotox – Cytotoxic Profiling in NIH 3T3 Cell Line of Diverse Libraries Using Quantitative High-Throughput Screening; 94,000 tested, 4.3% active; AID 1345082, 2018; Potency, µM (doses to about 96.7 µM), for inactives: at the highest dose activity change, negative = cytotoxicity, most hits filed as inhibitors; NIH 3T3 viability, CellTiter-Glo ATP luminescence, 48-72 h; note: nearly all actives have a fitted effect of over 55% in size
#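 Cells were seeded at 400 per well, treated with pin-transferred compound, and kept 48 or 72 hr at 37 °C before CellTiter-Glo addition and luminescence imaging of cellular ATP.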
# GPT2 inhibitor – Primary qHTS assay for inhibitors of Glutamate pyruvate transaminase 2 (GPT2); Recombinant GPT2, coupled pyruvate oxidase/HRP Amplex Red fluorescence; Potency, µM (series often up to 57.7 µM), for inactives: at the highest dose activity change, negative = inhibition, actives largely listed as inhibitors; Alanine aminotransferase 2 (Homo sapiens), Q8TD30; 100,000 tested, 0.25% active; note: nearly all actives have a fitted effect of over 60% in size
# Target sequence (Q8TD30 whole entry, looked up): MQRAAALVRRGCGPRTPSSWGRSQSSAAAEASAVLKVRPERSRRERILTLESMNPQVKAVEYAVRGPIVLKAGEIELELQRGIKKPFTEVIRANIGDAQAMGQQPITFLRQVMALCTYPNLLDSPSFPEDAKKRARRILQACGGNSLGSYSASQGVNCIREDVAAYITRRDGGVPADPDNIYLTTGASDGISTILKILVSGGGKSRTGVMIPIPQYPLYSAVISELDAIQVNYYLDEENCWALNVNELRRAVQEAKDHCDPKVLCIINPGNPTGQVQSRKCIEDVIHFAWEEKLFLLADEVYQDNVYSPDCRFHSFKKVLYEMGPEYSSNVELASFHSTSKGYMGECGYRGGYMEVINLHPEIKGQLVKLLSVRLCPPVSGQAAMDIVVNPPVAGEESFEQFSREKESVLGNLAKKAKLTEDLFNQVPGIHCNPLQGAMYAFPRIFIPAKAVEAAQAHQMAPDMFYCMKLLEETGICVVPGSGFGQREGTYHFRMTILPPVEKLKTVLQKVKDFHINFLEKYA
#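 Fluorescence of coupled pyruvate oxidase/HRP/Amplex Red system (50uM Amplex, 30 min, dark) reports pyruvate formed by GPT2. Enzyme reaction: 10ng/uL GPT2, 2mM L-alanine, 250uM a-KG, 30 min room temperature, pH 7.5; 50uM AOA control.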
# The depositor's hits bear a star; i = inactive; ? = inconclusive; . = no result shown; ! = not active in a repeat; [ ] = another dose, or the depositor's remark. This is a sample that favours compounds with a hit; in the whole collection about 10% have one here. Unless noted, calls come from the whole dose curve; as a rule, active = well fitted curve in the direction sought with a large enough effect; inconclusive = small, poorly fitted or top-dose-only effect, or another doubt; inactive = no such curve, though single readings can be large; an effect the other way counts as inactive or inconclusive. % is set by controls: 0 for no effect and ±100 for the full control effect; potency is the fitted concentration of half-maximal effect.
SMILES,hNpr1 antagonist,HEK cytotox,Luciferase inh,3T3 cytotox,GPT2 inhibitor
COc1cccc(-c2cccc(C(=O)N3CCCC3C(=O)N3CCCCC3)c2)c1 (centres undefined),.,?,.,-24.0%,-2.4%
Cc1ccc(C)c(C(=O)N2CCN(c3cc(-c4ccc(Cl)cc4)[nH]n3)CC2)c1,14.1µM*,25.1µM*,i,?,0.2%
CC1=C[C@@H](CNC(=O)Nc2ccccc2)[C@H](C(C)C)C[C@H]1Cc1nnc(-c2ccncc2)o1,?,22.4µM*,i,?,-0.5%
O=C(Nc1ccccc1)c1cnc2n1CCN(Cc1cccc(O)c1)CC2,-0.9%[70.6 µM],?,?,?,-12.4%[88.5 µM]
CN1C(=O)COC[C@@H]1[C@H](O)c1ccc(NC(=O)c2ccc3c(c2)OCO3)cc1,1.5%[70.6 µM],-18.9%[172 µM],?,-22.5%[174 µM],i
COCCCNC(=O)c1ccc2nnc(C3CC3)n2c1,.,-2.0%[172 µM],.,-2.7%[138 µM],i
O=c1[nH]c(C2CCN(Cc3ccc(Cl)cc3)CC2)nc2ccc(F)cc12,-19.3%,-2.8%,i,-12.6%,4.1%
Cc1nn(-c2ccc(C(F)(F)F)cc2)c(C)c1[C@@H]1C=C[C@@H](NC(=O)c2cccnc2)C1,-26.2%[70.6 µM],?,?,28.2µM*,-8.6%[88.5 µM]
Cc1ccccc1NC(=O)N1CCCC(c2noc(COc3ccccc3)n2)C1 (centres undefined),-22.3%,?,i,?,-20.6%
CCOC(=O)[C@H]1C[C@]2(CCCCN(CCOC)C2=O)N(C(C)=O)[C@H]1c1ccco1,.,31.6µM*,.,?,.
COc1ccc(C(=O)Nc2nc3c(s2)C[C@@H]2[C@](C)(CO)[C@H](O)CC[C@@]2(C)[C@@H]3CC(=O)NCc2ccco2)cc1,1.2%,79.4µM*,i,?,-5.2%
O=c1n(CC2CC2)nc2n1CCC(NS(=O)(=O)c1cccs1)CC2 (centres undefined),-4.4%,-11.7%,i,-11.9%,i
CCn1ccc(C(=O)N2CC(C(=O)N(C)C)C3(CCOCC3)C2)n1 (centres undefined),4.0%,i,i,1.5%,i
Cc1c(Cl)cccc1NC(=O)Nc1cccc(-c2nnc3n2CCCC3)c1,0.4%,-17.7%,i,-0.6%,i
COc1ccc(C(=O)N[C@H]2C[C@H]3C(=O)Nc4ccc(-c5cccs5)cc4C(=O)N3C2)cc1,-21.9%,?,i,-21.9%,4.4%
O=C1CCN(CC(O)COc2ccccc2)c2ccccc2CN1C1CC1 (centres undefined),.,39.8µM*,.,?,.
O=C(Nc1ccccc1F)N1CC(Oc2ccc(-c3noc(-c4ccccc4)n3)cc2)C1,10µM*,?,?,-16.4%,i
Cc1cc(C)cc(NC(=O)Cn2c(-c3ccccc3)nc(C)c(CCO)c2=O)c1,-11.3%,31.6µM*,i,?,i
COc1ccc(-c2ccc3ncc(Nc4ccnc(N5CCOCC5)c4)n3n2)cn1,2.8%[70.6 µM],28.2µM*,i,22.4µM*,3.1%[88.5 µM]
CC1CCN(C(=O)c2cc3n(n2)CC(c2ccc(Cl)cc2)OC3)CC1 (centres undefined),?,?,i,39.8µM*,i
CC1CN(C(=O)C2CCN(c3nc(-c4ccccc4)nc4c3CCC4)CC2)CCN1 (centres undefined),-7.9%,?,i,?,-3.2%
CCOc1cc(=O)n2c(c1C(=O)Nc1cc(F)cc(F)c1)CCCC2,-5.7%,?,i,-29.3%,i
Fc1cccc(-n2cc(CN3CCCC4(CCOC4)C3)cn2)c1 (centres undefined),2.0%,-11.6%,i,-28.0%,-1.3%
CN(C)S(=O)(=O)N1CCc2nc3cc(-c4ccccc4)[nH]n3c(=O)c2C1,2.3%,-2.2%,0.447µM*,-18.4%,i
Cc1noc(-c2ccccc2Cl)c1C(=O)NCCC(c1ccccc1)c1ccccc1,-4.9%,25.1µM*,i,28.2µM*,4.7%
SMILES,hNpr1 antagonist,HEK cytotox,Luciferase inh,3T3 cytotox,GPT2 inhibitor
O=C(NC1CC1)C1CCN(C(=O)c2ncn3c2COC(c2ccc(Cl)cc2)C3)CC1 (centres undefined),3.9%,-3.9%,?,-4.6%,-7.1%
COC(=O)c1ccc(CNC(C)c2cnc(-c3ccncc3)nc2C)cc1 (centres undefined),4.0%,1.7%,i,-29.0%,2.4%
COc1ccccc1N1CCCc2ncc(C(=O)NCCc3ccccc3)cc21,-9.9%[70.6 µM],?,i,?,i
CN1CC2(CCN(Cc3ccc(-c4ccc(Cl)cc4)o3)C2)OC1=O (centres undefined),-13.3%,?,i,?,-0.3%
O=C(NC1CCN(c2ccc3nnc(C4CC4)n3n2)C1)N1CCOCC1 (centres undefined),.,-5.1%,.,-10.2%,.
O=C(NC1CCc2ccccc21)c1cc2n(n1)CC(c1ccc(Cl)cc1)OC2 (centres undefined),-4.8%,?,i,?,i
CC1=C[C@@H](CO)[C@H](C(C)C)C[C@H]1CC(=O)N1CCN(c2ccccn2)CC1,-7.7%[70.6 µM],100µM*,?,?,1.4%[88.5 µM]
CN1CCN(C(=O)c2ccc(-c3ccc(N4CCSCC4)nc3)cc2)CC1,-28.6%,?,35.5µM*,?,i
O=C1NCCCCCCN(Cc2ccncc2)[C@@H]2CN(C(=O)C3CCCCC3)CC[C@@H]12,5.0%,44.7µM*,i,?,i
CSc1ccc(-c2cccc(CN)c2)cc1,.,?,.,25.1µM*,0.8%[88.5 µM]
Cc1noc(C)c1-c1cc2c(cc(C)n2CCN(C)C)c(-c2ccnn2C)n1,-14.4%[70.6 µM],?,i,44.7µM*,-40.7%[88.5 µM]
N#Cc1cccc(CN2CCC(c3nc4ccc(F)cc4c(=O)[nH]3)CC2)c1,1.5%,22.4µM*!,i,?,?
CC1=C[C@@H](CN2CCC(CO)CC2)[C@H](C(C)C)C[C@H]1Cc1nnc(-c2ccncc2)o1,4.3%[70.6 µM],-21.2%[172 µM],i,-25.7%[138 µM],-11.0%[88.5 µM]
O=C(Cn1nc2c(cc1=O)CCCC2)NCc1cccc(Cl)c1,1.8%,-9.5%,i,2.6%,i
COc1ccc(C(=O)Nc2ccc(-c3noc([C@@H]4CCCN4Cc4ccncc4)n3)cn2)cc1,12.6µM*,?,?,?,-5.2%
Cn1nccc1C(=O)N1CCC2(CC1)OC(=O)N(Cc1ccccc1)C2(C)c1ccccc1 (centres undefined),2.5%,3.3%,i,?,-15.3%
